PubChem BioAssay (NCATS)
Results filed as inconclusive are left out. Where a call stands in place of a potency, no number is given. Activity calls are given as the source filed them. Calls come from the whole dose curve; as a rule, active = well fitted inhibition curve with a large enough effect; inconclusive = small, poorly fitted or top-dose-only effect; inactive = flat fitted curve, though single readings scatter.

Assays:
Assay in all cases: qHTS profiling for inhibitors of Plasmodium falciparum proliferation (AID 504749); note: nearly all actives have a fitted effect of over 60% in size
Settings in all cases: P. falciparum in erythrocytes, SYBR Green DNA, 72 h; series mostly up to 28.7 µM
ECU = test system: ECU
Outline: (§1)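 SYBR Green fluorescence (ex 485 nm, em 535 nm) reports parasite DNA after 72 h compound exposure of infected red cells at 0.3% parasitemia, 2.5% hematocrit; signal normalized to 0.29 uM artemisinin and vehicle wells.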

FAB9 = test system: FAB9
Outline: as §1

HB3 = test system: HB3
Outline: as §1

JCK = test system: JCK
Outline: as §1

N140 = test system: N140
Outline: as §1

P93_24 = test system: P93_24
Outline: as §1

P94_40 = test system: P94_40
Outline: as §1

PAD = test system: PAD
Outline: as §1

GB4 = test system: GB4
Outline: as §1

ICS = test system: ICS
Outline: as §1
Potency is the fitted concentration of half-maximal effect.

Row | Structure (SMILES) | Potency (ECU) | Potency (FAB9) | Potency (HB3) | Potency (JCK) | Potency (N140) | Potency (P93_24) | Potency (P94_40) | Potency (PAD) | Potency (GB4) | Potency (ICS)
1 | CCCCC1=NC2(CCCC2)C(=O)N1Cc1ccc(-c2ccccc2-c2nn[nH]n2)cc1 | inactive | inactive | inactive | inactive | inactive | inactive | inactive | inactive | – | –
2 | C[C@@H]1C[C@H]2[C@@H]3CCC4=CC(=O)C=C[C@]4(C)[C@@]3(F)[C@@H](O)C[C@]2(C)[C@H]1C(=O)CO | inactive | inactive | – | inactive | – | – | inactive | – | – | –
3 | c1ccc(CNCCNCc2ccccc2)cc1 | 11.2 µM (active) | inactive | inactive | inactive | – | – | – | – | – | –
4 | c1ccc(-c2ccc(C(c3ccccc3)n3ccnc3)cc2)cc1 (centres undefined) | 3.55 µM (active) | – | 10 µM (active) | – | 7.08 µM (active) | 3.16 µM (active) | 11.2 µM (active) | 7.94 µM (active) | 8.49 µM (active) | 2.24 µM (active)
5 | C[C@@H](CN(C)C)CN1c2ccccc2Sc2ccccc21 | inactive | inactive | inactive | inactive | – | inactive | – | inactive | – | –
6 | CN(C(=O)CN(CCO)CC(=O)N(C)C(C)(C)Cc1ccccc1)C(C)(C)Cc1ccccc1 | inactive | inactive | inactive | inactive | – | inactive | inactive | inactive | – | –
7 | COc1cccc(CCc2ccccc2OCC(CN(C)C)OC(=O)CCC(=O)O)c1 (centres undefined) | 4.47 µM (active) | – | 12.6 µM (active) | 10 µM (active) | 2.82 µM (active) | 4.47 µM (active) | 4.47 µM (active) | 3.55 µM (active) | 2.13 µM (active) | 1.12 µM (active)
8 | CCC(C(=O)OCCN(CC)CC)c1ccccc1 (centres undefined) | inactive | inactive | inactive | inactive | inactive | inactive | inactive | inactive | – | inactive
9 | CCOc1ccc(Cc2nccc3cc(OCC)c(OCC)cc23)cc1OCC | inactive | inactive | – | 10 µM (active) | inactive | inactive | inactive | inactive | – | inactive
10 | C[C@@H]1C(=O)NC2=Nc3cccc(Cl)c3CN21 | inactive | inactive | inactive | inactive | inactive | inactive | inactive | inactive | – | –
11 | COc1cc(-c2ccc(=O)[nH]n2)ccc1OC(F)F | inactive | – | inactive | – | 0.224 µM (active) | 0.0112 µM (active) | 0.112 µM (active) | inactive | inactive | inactive
12 | CC1=C(C(=O)OC(C)C)C(c2cccc([N+](=O)[O-])c2)C(C(=O)OC2CN(C(c3ccccc3)c3ccccc3)C2)=C(N)N1 (centres undefined) | 7.08 µM (active) | – | 11.2 µM (active) | – | 7.94 µM (active) | 6.31 µM (active) | 8.91 µM (active) | 10 µM (active) | 6.01 µM (active) | 4.47 µM (active)
13 | CCN1CCN(c2cc3c(cc2F)c(=O)c(C(=O)O)cn3C2CC2)CC1 | inactive | – | inactive | inactive | inactive | inactive | inactive | inactive | inactive | –
14 | NC(=O)C(=O)N/N=C/c1ccc([N+](=O)[O-])o1 | inactive | inactive | inactive | inactive | inactive | inactive | inactive | inactive | – | inactive
15 | Oc1ccc(Cl)c2cccnc12 | inactive | inactive | – | inactive | inactive | inactive | inactive | inactive | – | 11.2 µM (active)
16 | CN(C)C(=S)SC(=S)N(C)C | 1.12 µM (active) | – | 5.01 µM (active) | – | 11.2 µM (active) | 8.91 µM (active) | 11.2 µM (active) | 5.01 µM (active) | 13.5 µM (active) | 5.01 µM (active)
17 | CCCCOc1cc(C(=O)NCCN(CC)CC)c2ccccc2n1 | inactive | inactive | inactive | inactive | inactive | inactive | inactive | inactive | – | –
18 | Cc1c(C)n(CCN(C)C)c2ccc(C(=O)OCCN(C)C)cc12 | inactive | inactive | inactive | inactive | inactive | inactive | inactive | inactive | – | –
19 | CO/N=C1\CN(c2nc3c(cc2F)c(=O)c(C(=O)O)cn3C2CC2)CC1CN (centres undefined) | – | – | 11.2 µM (active) | – | – | 8.91 µM (active) | – | – | 9.53 µM (active) | 5.62 µM (active)
20 | Cc1ccc(C(=O)C(C)CN2CCCCC2)cc1 (centres undefined) | – | inactive | – | inactive | – | – | – | – | 13.5 µM (active) | 3.98 µM (active)
21 | Clc1ccc2c(c1)CCc1cccnc1C2=C1CCNCC1 | – | inactive | inactive | inactive | – | – | – | – | – | 11.2 µM (active)
22 | COC(=O)[C@H]1[C@H]2C[C@H]3c4[nH]c5ccccc5c4CCN3C[C@H]2CC[C@@H]1O | – | – | – | – | – | – | – | – | inactive | –
23 | CN1CCC(=C2c3ccccc3Sc3ccccc32)CC1 | 7.08 µM (active) | – | – | inactive | 10 µM (active) | 10 µM (active) | 10 µM (active) | 12.6 µM (active) | 3.38 µM (active) | 5.62 µM (active)
24 | CN1CCN(CCCN2c3ccccc3Sc3ccc(S(=O)(=O)N(C)C)cc32)CC1 | 4.47 µM (active) | – | – | – | – | 3.16 µM (active) | 3.16 µM (active) | 3.98 µM (active) | – | 1.41 µM (active)
25 | CCOC(=O)/C=C(C)/C=C/C=C(C)/C=C/c1c(C)cc(OC)c(C)c1C | – | inactive | – | inactive | – | – | 8.91 µM (active) | – | inactive | –
26 | CN(C)CC/C=C1\c2ccccc2Sc2ccc(Cl)cc21 | – | 8.91 µM (active) | – | – | 12.6 µM (active) | – | 10 µM (active) | – | – | 10 µM (active)
27 | O=C(Nc1ccc(Oc2ccc(Cl)cc2)c(Cl)c1)c1cc(I)cc(I)c1O | – | inactive | inactive | inactive | inactive | inactive | inactive | inactive | inactive | –

Row | Structure (SMILES) | Potency (ECU) | Potency (FAB9) | Potency (HB3) | Potency (JCK) | Potency (N140) | Potency (P93_24) | Potency (P94_40) | Potency (PAD) | Potency (GB4) | Potency (ICS)
28 | CCCCCCCCCCOCC(O)CN (centres undefined) | – | inactive | inactive | inactive | – | – | – | – | 9.53 µM (active) | 11.2 µM (active)
29 | c1ccc(OCc2ccc(CCCN3CCOCC3)cc2)cc1 | – | inactive | inactive | inactive | inactive | inactive | inactive | inactive | – | –
30 | CCOC(=O)COc1ccc2c(C)c(CCN(CC)CC)c(=O)oc2c1Cl | – | inactive | inactive | inactive | inactive | inactive | inactive | inactive | inactive | inactive
31 | CNCCC=C1c2ccccc2CCc2ccccc21 | – | inactive | inactive | – | 7.08 µM (active) | – | – | – | 8.49 µM (active) | 11.2 µM (active)
32 | O=C(N/N=C/c1ccccc1O)c1ccncc1 | – | inactive | – | inactive | – | 10 µM (active) | 10 µM (active) | – | – | 3.55 µM (active)
33 | CCN(CC)CCOC(=O)C(c1ccccc1)C1CCCCC1 (centres undefined) | – | inactive | inactive | inactive | inactive | – | inactive | – | – | –
34 | COc1c(C)c2c(c(O)c1C/C=C(\C)CCC(=O)O)C(=O)OC2 | 5.01 µM (active) | – | – | – | 3.16 µM (active) | 2.82 µM (active) | 3.16 µM (active) | 3.16 µM (active) | 5.1 µM (active) | 3.55 µM (active)
35 | CN=C(NC#N)Nc1ccc(C2=NNC(=O)CC2C)cc1 (centres undefined) | – | – | – | – | – | – | – | – | inactive | –
36 | CC[N+](CC)(CCNC(=O)C(=O)NCC[N+](CC)(CC)Cc1ccccc1Cl)Cc1ccccc1Cl | – | 1.12 µM (active) | – | 10 µM (active) | – | 0.794 µM (active) | 0.316 µM (active) | 2.82 µM (active) | 2.39 µM (active) | 1.58 µM (active)
37 | C=C(CC)C(=O)c1ccc(OCC(=O)O)c(Cl)c1Cl | – | – | – | – | – | – | – | – | – | 10 µM (active)
38 | O=c1c(-c2ccccc2)c1-c1ccccc1 | – | – | 11.2 µM (active) | – | 11.2 µM (active) | – | – | – | 10.7 µM (active) | 4.47 µM (active)
39 | O=C1OCCN1/N=C/c1ccc([N+](=O)[O-])o1 | – | – | – | – | – | 11.2 µM (active) | – | – | – | 7.94 µM (active)
40 | CC(C)=CCC1C(=O)N(c2ccccc2)N(c2ccccc2)C1=O | – | inactive | – | inactive | – | inactive | – | – | – | –
41 | CC(C)NC[C@@H](O)COc1cccc2ccccc12 | – | inactive | – | – | 12.6 µM (active) | – | 12.6 µM (active) | – | 12 µM (active) | 7.08 µM (active)
42 | Oc1ccc(Cl)cc1Sc1cc(Cl)ccc1O | – | inactive | inactive | inactive | inactive | inactive | inactive | inactive | – | 8.91 µM (active)
43 | CCN(CC)CCNC(=O)COc1ccc(Cl)cc1 | – | inactive | inactive | inactive | 12.6 µM (active) | 11.2 µM (active) | – | 11.2 µM (active) | – | 12.6 µM (active)
44 | CCN(CC)CCOc1ccc(C(O)(Cc2ccc(Cl)cc2)c2ccc(C)cc2)cc1 (centres undefined) | – | inactive | – | – | – | 8.91 µM (active) | – | – | 13.5 µM (active) | 8.91 µM (active)
45 | CN(C)CCOc1ccccc1Cc1ccccc1 | – | inactive | inactive | – | 4.47 µM (active) | – | – | – | – | –
46 | Cc1cccc(C)c1NC(=O)CN1CCN(CCCC(c2ccc(F)cc2)c2ccc(F)cc2)CC1 | – | inactive | – | inactive | 3.16 µM (active) | 3.98 µM (active) | – | – | – | 3.55 µM (active)
47 | O=C1OC(c2ccc(O)cc2)(c2ccc(O)cc2)c2ccccc21 | – | inactive | inactive | inactive | – | – | inactive | inactive | inactive | inactive
48 | CCCCCCCCCCCCCCNCCO | – | inactive | 10 µM (active) | inactive | 14.1 µM (active) | – | – | – | – | 6.31 µM (active)
49 | Cc1ccc(O)c2ncccc12 | – | inactive | inactive | inactive | – | inactive | – | inactive | – | –
50 | NC(CS)C(=O)O (centres undefined) | – | – | 8.91 µM (active) | – | 11.2 µM (active) | 10 µM (active) | 12.6 µM (active) | – | – | 2 µM (active)
51 | CCCCc1nc(Cl)c(CO)n1Cc1ccc(-c2ccccc2-c2nn[nH]n2)cc1 | – | inactive | – | inactive | 12.6 µM (active) | – | 10 µM (active) | – | – | 7.94 µM (active)
52 | Oc1ccc(O)cc1 | – | inactive | – | inactive | – | – | – | inactive | – | 11.2 µM (active)
53 | CC(=O)N/N=C/c1ccc([N+](=O)[O-])o1 | – | – | – | – | 12.6 µM (active) | – | – | – | – | 5.62 µM (active)
